Sequences and labels used below:
T1: UNK ZnF1-6 (called full-length) (human, UniProt Q9C0B0 30-357)
T1 sequence: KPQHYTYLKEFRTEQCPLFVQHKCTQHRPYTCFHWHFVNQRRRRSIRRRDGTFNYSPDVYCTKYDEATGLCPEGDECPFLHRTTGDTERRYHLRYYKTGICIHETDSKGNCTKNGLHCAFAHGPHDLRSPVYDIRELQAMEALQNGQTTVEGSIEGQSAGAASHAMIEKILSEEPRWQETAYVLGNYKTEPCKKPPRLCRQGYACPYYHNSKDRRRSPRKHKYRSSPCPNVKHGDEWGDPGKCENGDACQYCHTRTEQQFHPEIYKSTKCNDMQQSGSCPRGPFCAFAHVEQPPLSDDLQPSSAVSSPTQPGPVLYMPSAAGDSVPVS

B1: ENSG00000142634:stop:overlap|stop_codon|ENSG00000142634|stop_codon|NA|stop_codon (ssRNA)
RNA: GGGAGUUCUACAGUCCGACGAUCAGGCGGAGGAGAUGAAGCAGCGGAAAGCGGCCUUCAAGGAGCUGCAGUCCACCUUUAAGUAGCGGGGGCUGCAGCCGACCGCCCUGCUCCGGCCCCAGUGUGGUGGGCGAGGGUGGCGCACAACAGAGGAUUGAGCAUCA
B2: ENSG00000100154:stop:overlap|stop_codon|ENSG00000100154|stop_codon|NA|stop_codon (ssRNA)
RNA: GGGAGUUCUACAGUCCGACGAUCAGCCAGUGAAGGCAGGUGACACUUACCUCCACCAGGUGAUGCAGGCUGUGGUGAUAAACUAGAGUGUGAAGAGCUCAGAGUGCAGCCUCUGGCCUUGCCACUCACAAGCUGUAGGACACUCAACAGAGGAUUGAGCAUCA
B3: chr18:33333173:33333394:-|CDS|ENSG00000166960|control|control|control (ssRNA)
RNA: GGGAGUUCUACAGUCCGACGAUCACAUUUUGAAAAACAAAAGACAGAGUUAGAAGAAGCAAAUGCAAAGAUUCAAGCAGACAUAGACUACAUGAAUGAACAUGGCCCUCUACUGGACUCUAAGCAGAAUCAGGAACUUCAAGACAACAGAGGAUUGAGCAUCA
B4: chr3:142163631:142163732:-|3pUTR|ENSG00000175066|unk|total|mutant (ssRNA)
RNA: GGGAGUUCUACAGUCCGACGAUCCCCAAAGUGCUGGGAUUGCAGCCGUGAACCACUGCACCCAGCCAAUGGGUGUAAUUUCACCGGAAAUAAUUCUUUUUGUCAGAAUGUACUGAAUUGUAAUAUUAAUACCUGAAAAUUUGUCAACAGAGGAUUGAGCAUCA
B5: ENSG00000101596:stop:overlap|stop_codon|ENSG00000101596|stop_codon|NA|stop_codon (ssRNA)
RNA: GGGAGUUCUACAGUCCGACGAUCUUAGUUGUAAUAAAAUAAAAGAUAAUGACAAAGAAGAUGGCUGCUUCUAUUUCAGGUUAUAGUUGAAGUCCUGCCUAAUCAACCUGUGAAGUUAGUACCUAAAAUUAAACCACCUACACCCAACAGAGGAUUGAGCAUCA
B6: chr20:18487131:18487232:-|3pUTR|ENSG00000089050|msi1|FALSE|unique (ssRNA)
RNA: GGGAGUUCUACAGUCCGACGAUCAAAUAUAGUAACCAGUAACCACAGCUAGCUGUAAAAUUGAAAAUUCAGUUCAGUCAAACUAGCCAUAUUUCAAGUGCUCAACAGCCACUGGUGGCUAUUGGUUACCUUACUGACCAGCCACAACAGAGGAUUGAGCAUCA
B7: chr9:34635388:34635489:-|3pUTR|ENSG00000147955|msi1|total|mutant (ssRNA)
RNA: GGGAGUUCUACAGUCCGACGAUCGGGAUAUCCAUGCUUAUGUAUCCAAACACAGAGACCCAUGGGAACAAAUGAGACACAUACCGAUACUGAGACCUGUGUGUACAGCCGGACCAUGCACUCACACCCAUCUGGAGAGGGAGCCAACAGAGGAUUGAGCAUCA
B8: chr1:16124655:16124788:-|3pUTR|ENSG00000142627|msi1|total|mutant (ssRNA)
RNA: GGGAGUUCUACAGUCCGACGAUCAGACUGUGAACUUGACUGGGUGAGACCCAAAGCGGUCCCUGUCCCUCCCGUGCCUUCUUCCGACCCUCGGGCCCCAUCCUCAUCCCUGACUGGCCAAACCCUUGCUUUCCUGGGCCUUUGCAACAGAGGAUUGAGCAUCA
B9: ENSG00000070961:be:win_2401|CDS|ENSG00000070961|bound_else_gene|NA|bound_elsewhere_windowed (ssRNA)
RNA: GGGAGUUCUACAGUCCGACGAUCGAUGGCCCAGCACUAAAGAAAGCAGAUGUUGGAUUUGCAAUGGGUAUUGCUGGAACUGAUGUAGCUAAAGAAGCAUCCGAUAUUAUUCUCACAGAUGACAACUUUACAAGCAUUGUUAAACAACAGAGGAUUGAGCAUCA
B10: chr1:6592219:6592320:-|3pUTR|ENSG00000162413|unk|total|mutant (ssRNA)
RNA: GGGAGUUCUACAGUCCGACGAUCCCCAAAGCCGCCUUGGCUUGAGUUUUUGUCCUUGCCUCCUUUUCCGAGAAGAGGGCAUUCCGACUGCAUUUUCCUGGUUAAAGAAGGUUAAAGCAAAUGUUUAUUGCCUUUUCCCGUGAACAACAGAGGAUUGAGCAUCA
B11: ENSG00000168297:stop:overlap|stop_codon|ENSG00000168297|stop_codon|NA|stop_codon (ssRNA)
RNA: GGGAGUUCUACAGUCCGACGAUCCUGGGGCCAGCUCACCUCUCACGUCCCCGUCAUCGCCAACUCCACCCUCUACAUCAGGUUAGUGAUGGAGUAAAGUGACAUGCCACCUUCCUGUCCGCCAACAGGAGGAGCGGGCUGUGCCAACAGAGGAUUGAGCAUCA
B12: chr22:40826605:40826706:-|CDS|ENSG00000100380|unk|total|mutant (ssRNA)
RNA: GGGAGUUCUACAGUCCGACGAUCCACCAAAUUACAGGUCUAAAUAAGAGAUGGAAUUCCGGAUAAUAAACUUACUGACCCAGCCGGACACUUUUUAAAUACUAAUGAACCCUUUCUUUUCAGGAUCCAGAAGUUAUGGUGGCUCAACAGAGGAUUGAGCAUCA
B13: ENSG00000143373:stop:overlap|stop_codon|ENSG00000143373|stop_codon|NA|stop_codon (ssRNA)
RNA: GGGAGUUCUACAGUCCGACGAUCACUUCCGCACGCAUGGCAUGGCGUUCAUCAGGGCUCGGCAGGGGGCUGUUGGGGACAACUAGUCUCCAAGGCCUGGGACUGACCAGCCCCUUCCUCUUGGAGCCUGGUUUUCCCUACUGCCAACAGAGGAUUGAGCAUCA
B14: ENSG00000136451:be:win_2201|3pUTR|ENSG00000136451|bound_else_gene|NA|bound_elsewhere_windowed (ssRNA)
RNA: GGGAGUUCUACAGUCCGACGAUCAUUGUGACCUGAUAUUUGGAGAUGUAAAUAUUGCUCAGCAUAUUAAUCCCGAUGGAAUAUAGCAUUGUAGUUGACUUUUUAAAAAAAAAAAAAAUUUAAAAAAAAUCUACAAAUUGUGUUCAACAGAGGAUUGAGCAUCA
B15: chr3:11298707:11298833:+|CDS|ENSG00000197548|unk|total|mutant (ssRNA)
RNA: GGGAGUUCUACAGUCCGACGAUCAUAAUGGCGGCAGCUACGGGGGAUCCUGGACUCUCUAAACUGCAGUUUGCCCCUUUCCGCCGUGCCUUGGAUGUUGGGUUUUGGCAUGAGUUGACCCAGAAGAAGCUGAACGAGUAUCGGCAACAGAGGAUUGAGCAUCA
B16: chrX:15345595:15346132:-|three_prime_utr|ENSG00000165197|control|control|control (ssRNA)
RNA: GGGAGUUCUACAGUCCGACGAUCCAGACCAACCUUCCAUUCACACCAGCUAAGGAGUCCCUGGUUCAUUGAUGGAUGUCUUCUAGCUGCAGAUGCCUCUGCGCACCAAGGAAUGGAGAGGAGGGGACCCAUGUAAUCCUUUUGCAACAGAGGAUUGAGCAUCA
B17: chrX:65741840:65741941:+|3pUTR|ENSG00000147065|msi1|FALSE|unique (ssRNA)
RNA: GGGAGUUCUACAGUCCGACGAUCAAAUUGUUUUUGGAGGGGUUUAUGCUCAAUCCAUGUUCUAUUUCAGUGCCAAUAAAAUUUAGGAAGACUUCACAGUGACUCAAUCGUUCUUUGUGGUAUGAGUGGGUAGCUGUAAGAUAUCAACAGAGGAUUGAGCAUCA
B18: chr10:72011937:72012038:+|3pUTR|ENSG00000122863|msi1|total|mutant (ssRNA)
RNA: GGGAGUUCUACAGUCCGACGAUCCAUACACCGCAGGUGGUCACCGAGUUAUUUUCCAAAAGCUGAGGAACAUAAAGCAAAUUCCGGCUUUUGUCCUUCUGCAAUACAUGCACUUGAAAAUAAACAGAAAAGAGAUGUUUAAUACAACAGAGGAUUGAGCAUCA
B19: chr17:50110931:50111032:+|3pUTR|ENSG00000005882|unk|total|mutant (ssRNA)
RNA: GGGAGUUCUACAGUCCGACGAUCUGUGCCCAGACAUGUGUGCUCAGGGUGGCUUUCUCCCCCGGACCUUCUGUGUAUACCGUCCGUUUUAUAACCCUGAAUGCCCCCACCCUUCCCCUAAGCACACAGGGGUUAAAGCUGUGUCAACAGAGGAUUGAGCAUCA
B20: chr6:132588675:132589686:-|CDS|ENSG00000135569|control|control|control (ssRNA)
RNA: GGGAGUUCUACAGUCCGACGAUCUGCCAAGACCCUGGGCAUUGCUGUGGGCAUAUACCUCUUGUGCUGGCUGCCCUUCACCAUAGACACGAUGGUCGACAGCCUCCUUCACUUUAUCACACCCCCACUGGUCUUUGACAUCUUCAACAGAGGAUUGAGCAUCA
B21: chr2:1632407:1632508:-|3pUTR|ENSG00000130508|msi1|total|mutant (ssRNA)
RNA: GGGAGUUCUACAGUCCGACGAUCUUGGUAAGUGAUUGAUAAAAAUUGGUUGGUGUUUCAUGACAUGUGGACUUCUUUUGAAACCGCAAGUCAAAUGCCGUGACCAAAUUGUGGAAGAGAUUUCUGUCAAACCGGAAAUGUGUACAACAGAGGAUUGAGCAUCA
B22: ENSG00000198589:be:win_3901|CDS|ENSG00000198589|bound_else_gene|NA|bound_elsewhere_windowed (ssRNA)
RNA: GGGAGUUCUACAGUCCGACGAUCUCUACUGUGUUUCGUAUUCCUGAGUUCAACUGGUCUCAGAUGCAUCAACGUUUGCUCACUGAUCUAUUAUUUUCAAUAGAAACAGAUAUACAGAUGUGGAGAAGCCAUUCAACAAAGACACAACAGAGGAUUGAGCAUCA

For 22 molecules, binding signal results are on record in PMC12136788.

The full ranking holds about 5,800 sequences; the median of “enrichment r” is about 0.68, and the highest 2% start at about 11. Not all results are given here.

The test addresses T1, UNK ZnF1-6 (called full-length). In words: nsRBNS (natural sequence RNA bind-n-seq); RBNS binding buffer (assumed for nsRBNS): 25 mM Tris pH 7.5, 150 mM KCl, 3 mM MgCl2, 0.01% Triton X-100, 500 ug/ml BSA, 20 U/ml SUPERase-In, 4 C; UNK is unkempt and MSI1 is Musashi-1; names of the RNAs are library labels; protein concentration not given here; high values mean tight binding.
The molecule B1 had a binding signal of 1.43 enrichment R. The result for B2 reads 0.552 enrichment R; that for B3, 0.467 enrichment R. As to B4, the binding signal was determined as 0.381 enrichment R.

In the case of B5, the binding signal was determined as 1.46 enrichment R. Molecule B6 came in with a binding signal of 0.375 enrichment R.

For B7, the binding signal was found to be 0.886 enrichment R. On to B8, for which the binding signal is 1.06 enrichment R. In turn, B9 gave a binding signal of 0.531 enrichment R. Regarding B10, the binding signal was 0.414 enrichment R.

With B11, the binding signal was 1.05 enrichment R. For the molecule B12, the binding signal worked out at 0.405 enrichment R.

B13 registered a binding signal of 0.569 enrichment R.

Molecule B14 displayed a binding signal of 0.637 enrichment R. B15 registered a binding signal of 0.839 enrichment R. Regarding B16, the binding signal was 0.639 enrichment R.

B17 had a binding signal of 0.698 enrichment R.

In the case of B18, the binding signal amounted to 0.34 enrichment R. Consider B19, for which the binding signal is 1.06 enrichment R. The result for B20 reads 0.967 enrichment R; that for B21, 0.207 enrichment R; that for B22, 0.382 enrichment R.
